Measured values from the supplement of paper PMC6089552.
Hit rate of the full screen: of about 3,200 compounds, about 300 (9.4%) showed activity. The sample as a whole holds a higher share of actives than the screen did.

Tested on: A673/TR/shEF
Test: cell viability (LOESS-normalised, relative to median of negative controls) (log2 ratio); higher = more viable cells (less compound effect), active = hit call of the paper (over 3 MAD below the median)
Settings: treatment time: 72 h
Summary of the method: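 A673/TR/shEF Ewing sarcoma cells (1,500 per well, 384-well plates) were grown with or without doxycycline to induce EWS-FLI1 shRNA knockdown, starting 24 h before compounds. Library compounds at two or more concentrations, with DMSO controls, were added for three days. Cell viability was read by CellTiter-Glo luminescence on an Envision reader, then LOESS-corrected per plate, divided by the median of negative controls and log2-transformed. Hits were wells at least three median absolute deviations from the median of all screened wells.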

[1] = 0.25 µM, library screen: screen1, EWS-FLI1 expression: high (no doxycycline)
[2] = 0.25 µM, library screen: screen1, EWS-FLI1 expression: low (doxycycline-induced shRNA knockdown)
[3] = 2.5 µM, library screen: screen1, EWS-FLI1 expression: high (no doxycycline)
[4] = 2.5 µM, library screen: screen1, EWS-FLI1 expression: low (doxycycline-induced shRNA knockdown)
[5] = 0.025 µM, library screen: screen1, EWS-FLI1 expression: high (no doxycycline)
[6] = 0.025 µM, library screen: screen1, EWS-FLI1 expression: low (doxycycline-induced shRNA knockdown)
[7] = 0.25 µM, library screen: screen2, EWS-FLI1 expression: high (no doxycycline)
[8] = 0.25 µM, library screen: screen2, EWS-FLI1 expression: low (doxycycline-induced shRNA knockdown)
[9] = 2.5 µM, library screen: screen2, EWS-FLI1 expression: high (no doxycycline)
[10] = 2.5 µM, library screen: screen2, EWS-FLI1 expression: low (doxycycline-induced shRNA knockdown)
[11] = 25 µM, library screen: screen1, EWS-FLI1 expression: high (no doxycycline)
[12] = 25 µM, library screen: screen1, EWS-FLI1 expression: low (doxycycline-induced shRNA knockdown)
[13] = 0.103 µM, library screen: screen3, EWS-FLI1 expression: high (no doxycycline)
[14] = 0.103 µM, library screen: screen3, EWS-FLI1 expression: low (doxycycline-induced shRNA knockdown)
[15] = 0.308 µM, library screen: screen3, EWS-FLI1 expression: high (no doxycycline)
[16] = 0.308 µM, library screen: screen3, EWS-FLI1 expression: low (doxycycline-induced shRNA knockdown)
[17] = 0.926 µM, library screen: screen3, EWS-FLI1 expression: high (no doxycycline)
[18] = 0.926 µM, library screen: screen3, EWS-FLI1 expression: low (doxycycline-induced shRNA knockdown)
[19] = 2.8 µM, library screen: screen3, EWS-FLI1 expression: high (no doxycycline)
[20] = 2.8 µM, library screen: screen3, EWS-FLI1 expression: low (doxycycline-induced shRNA knockdown)
[21] = 8.3 µM, library screen: screen3, EWS-FLI1 expression: high (no doxycycline)
[22] = 8.3 µM, library screen: screen3, EWS-FLI1 expression: low (doxycycline-induced shRNA knockdown)
[23] = 25 µM, library screen: screen3, EWS-FLI1 expression: high (no doxycycline)
[24] = 25 µM, library screen: screen3, EWS-FLI1 expression: low (doxycycline-induced shRNA knockdown)

Measured: cell viability (log2)

CC(C)(O)CC[C@@H](O)[C@@](C)(O)[C@H]1CC[C@@]2(O)C3=CC(=O)[C@@H]4C[C@@H](O)[C@@H](O)C[C@]4(C)[C@H]3CC[C@]12C
inactive: [1] 0.0407 | [2] 0.101 | [3] 0.0783 | [4] 0.0234

C=C1C(CCl)(CCl)C2(Cl)C(Cl)C(Cl)C1(Cl)C2(Cl)Cl (stereo not drawn)
inactive: [1] 0.0656 | [2] 0.021 | [3] 0.0692 | [4] 0.132

COC(=O)[C@@H]1OC(=O)C2OC23[C@@]1(C)CCC1[C@@]2(C)CCC(=O)C(C)(C)C2C[C@@H](OC(C)=O)[C@]13C (stereo partly drawn)
inactive: [1] 0.0302 | [2] 0.00682 | [3] 0.123 | [4] 0.0574

O=C(/C=C/c1ccc(O)cc1O)c1ccccc1
inactive: [1] 0.0477 | [2] 0.0515 | [3] 0.136 | [4] 0.0296

COC(=O)/C=C/c1cc(O)ccc1O
inactive: [5] 0.177 | [6] 0.0349 | [1] 0.18 | [2] 0.0134 | [7] 0.108 | [8] 0.184 | [4] -0.137 | [9] 0.0473 | [10] 0.11
active: [3] -0.379 | [11] -0.809 | [12] -0.511

COc1cc(/C=C/C(=O)O)ccc1O
inactive: [1] 0.0581 | [2] -0.0401 | [3] 0.12 | [4] -0.00647

CC(=O)O[C@@H]1CC[C@@]2(C)[C@H](CC[C@@H]3[C@@H]2C[C@H](OC(C)=O)[C@]2(C)[C@@H](C(C)=O)CC[C@@H]32)C1
inactive: [1] 0.135 | [2] 0.117 | [3] 0.0696 | [4] 0.102

CC(C1OC(C)(C)C(O)C1O)[C@@H]1CC[C@]2(C)C3=CCC4C(C)(C)C(=O)CC[C@]4(C)C3CC[C@@]12C (stereo partly drawn)
inactive: [1] 0.062 | [2] 0.126 | [3] 0.148 | [4] 0.137

c1ccc([C@H]2CN3CCSC3=N2)cc1
inactive: [5] 0.0743 | [6] 0.0216 | [13] 0.103 | [14] 0.000516 | [1] 0.0991 | [2] 0.0737 | [7] 0.069 | [8] 0.0838 | [15] 0.127 | [16] 0.0938 | [17] 0.0997 | [18] 0.0447 | [4] 0.0839 | [9] 0.126 | [10] 0.0627 | [19] 0.136 | [20] 0.0913 | [21] 0.12 | [22] 0.085 | [12] -0.0899 | [23] 0.0427 | [24] 0.11
active: [3] -0.0948 | [11] -0.295

Brc1ccc([C@H]2CN3CCSC3=N2)cc1
active: [3] -0.357 | [11] -0.468 | [12] -0.309
inactive: [5] 0.216 | [6] 0.000942 | [1] 0.234 | [2] 0.105 | [7] -0.0213 | [8] 0.123 | [4] -0.0691 | [9] 0.117 | [10] 0.109

c1ccc(C2CN3CCSC3=N2)cc1 (stereo not drawn)
inactive: [5] 0.0711 | [6] 0.0575 | [1] 0.0459 | [2] 0.00911 | [7] 0.102 | [8] 0.0185 | [4] 0.107 | [9] 0.166 | [10] 0.00181 | [12] 0.0697
active: [3] -0.215 | [11] -0.261

CC(=O)O[C@@H]1C=C[C@@]2(C)C(C[C@@H](OC(C)=O)[C@@]3(C)C4=CC(=O)O[C@@H](c5ccoc5)[C@]4(C)CCC23)C1(C)C (stereo partly drawn)
inactive: [1] 0.0555 | [2] 0.12 | [3] 0.1 | [4] 0.125

CC(=O)O[C@@H]1CC[C@@]2(C)C(=CC=C3[C@@H]4CC[C@H]([C@H](C)/C=C/[C@H](C)C(C)C)[C@@]4(C)CC[C@@H]32)C1
inactive: [1] 0.0486 | [2] 0.129 | [3] 0.176 | [4] 0.156

[Cl][Pt+2][Cl].[NH2-].[NH2-]
inactive: 0.025 µM, library screen: screen2, EWS-FLI1 expression: high (no doxycycline) 0.0701 | 0.025 µM, library screen: screen2, EWS-FLI1 expression: low (doxycycline-induced shRNA knockdown) 0.092 | [13] 0.0436 | [14] 0.101 | [1] 0.0699 | [2] 0.0806 | [7] 0.126 | [8] 0.0568 | [15] 0.119 | [16] 0.0647 | [17] 0.132 | [18] 0.00232 | [3] 0.0557 | [4] 0.0761 | [9] 0.062 | [10] 0.0651 | [19] 0.0695 | [20] 0.05 | [21] 0.0685 | [22] 0.0664 | 25 µM, library screen: screen2, EWS-FLI1 expression: high (no doxycycline) 0.079 | 25 µM, library screen: screen2, EWS-FLI1 expression: low (doxycycline-induced shRNA knockdown) 0.0718 | [23] 0.135 | [24] 0.0626

CC(C)CCC[C@@H](C)[C@H]1CC[C@H]2[C@@H]3CC[C@H]4C[C@@H](O)CC[C@]4(C)[C@H]3CC[C@]12C
inactive: [1] 0.0663 | [2] 0.113 | [3] 0.0848 | [4] 0.113

COC(=O)c1c(Cl)c(Cl)c(C(=O)OC)c(Cl)c1Cl
inactive: [1] 0.0653 | [2] 0.0707 | [3] 0.0863 | [4] 0.122

CC1(C)C(=O)C=C[C@@]2(C)C1CC(=O)[C@@]1(C)C3=CC(=O)O[C@@H](c4ccoc4)[C@]3(C)CCC12 (stereo partly drawn)
inactive: [1] 0.0432 | [2] 0.0348 | [3] 0.201 | [4] 0.163

CCOC([O-])=Nc1c[n+](N2CCOCC2)no1
inactive: [1] 0.0951 | [2] 0.0303 | [7] 0.227 | [8] 0.0663 | [3] 0.0784 | [4] 0.0384 | [9] 0.102 | [10] 0.116

CC1(C)O[C@H]2[C@H](O)C[C@](O)(C(N)=O)C[C@H]2O1
inactive: [1] -0.0199 | [2] -0.00566 | [3] 0.076 | [4] 0.0924

Oc1ccc2c(c1)OC[C@]1(O)Cc3cc(O)c(O)cc3[C@H]21
inactive: [1] 0.113 | [2] 0.129 | [3] 0.0951 | [4] 0.187
